{"source": "PubChem BioAssay AID2590", "about": "(National Center for Advancing Translational Sciences (NCATS), 2010)", "note": "Inconclusive results are not listed. Active and inactive are the calls of the source. The call rests on the fitted dose curve; in most records, active means well fitted curve in the direction sought with a large enough effect; inconclusive means small, poorly fitted or top-dose-only effect, or another doubt; inactive means no such curve, though single readings can be large or run the other way. Potency means the concentration at half of the fitted maximal effect."}
{"molecular_target": "Lysosomal acid glucosylceramidase (Homo sapiens) (UniProt P04062)", "sequence (P04062 whole entry N409S)": "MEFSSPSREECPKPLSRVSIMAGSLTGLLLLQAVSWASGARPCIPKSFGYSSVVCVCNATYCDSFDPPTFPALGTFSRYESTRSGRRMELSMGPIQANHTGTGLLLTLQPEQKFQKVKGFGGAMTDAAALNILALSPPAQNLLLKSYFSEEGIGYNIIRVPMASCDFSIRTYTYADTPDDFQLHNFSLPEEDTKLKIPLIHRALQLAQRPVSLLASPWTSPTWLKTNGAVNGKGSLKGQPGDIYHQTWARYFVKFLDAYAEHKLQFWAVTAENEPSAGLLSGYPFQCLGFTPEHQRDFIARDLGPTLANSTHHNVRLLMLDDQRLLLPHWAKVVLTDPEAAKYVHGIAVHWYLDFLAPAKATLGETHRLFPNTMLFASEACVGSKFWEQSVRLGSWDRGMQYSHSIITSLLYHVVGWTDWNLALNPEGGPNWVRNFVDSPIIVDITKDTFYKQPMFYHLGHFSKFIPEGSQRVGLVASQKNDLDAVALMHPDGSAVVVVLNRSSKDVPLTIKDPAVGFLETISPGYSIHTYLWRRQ", "test": "qHTS Assay for Inhibitors and Activators of N370S glucocerebrosidase as a Potential Chaperone Treatment of Gaucher Disease: Primary Screen Confirmation;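 on Potency: enzyme source is Gaucher patient spleen homogenate not purified recombinant protein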", "conditions": "N370S glucocerebrosidase enzyme activity, fluorogenic substrate; series mostly up to 54 µM", "outline": "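Patient-spleen homogenate carrying N370S GC (27 ug) in pH 5.0 citrate buffer with 0.01% Tween-20, 1 mM 4-methylumbelliferyl-beta-glucoside, 40 min at 37C; fluorescence 365/440 nm after NaOH/glycine stop; AC50 from Hill fits.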"}
{"compound": "COc1ccccc1NC(=O)COc1ccccc1C(=O)Nc1ccccc1", "Potency": "inactive"}
{"compound": "CC(=O)N1CCN(C(=O)c2cc(-c3ccc(Cl)s3)nc3ccccc23)CC1", "Potency": "inactive"}
{"compound": "S=C(NCCCc1cnc[nH]1)NCCCN(CCc1ccc(Cl)cc1)c1ccc(Br)cn1", "Potency": "1.79 µM (active)"}
{"compound": "Cc1ccc(S(=O)(=O)N2CCN(c3nc(-c4cscn4)nc4ccccc34)CC2)cc1", "Potency": "4.11 µM (active)"}
{"compound": "O=C(/C=C/c1ccc(O)cc1)c1ccc(O)cc1O", "Potency": "11.2 µM (active)"}
{"compound": "CN(CCCN(Cc1ccc(Cl)cc1)c1ccc(Br)cn1)C(=S)NCCCc1cnc[nH]1", "Potency": "2.53 µM (active)"}
{"compound": "O=S(=O)(c1ccccc1)N1CCN(c2nc(-c3ccc(F)cc3)nc3cc(Cl)ccc23)CC1", "Potency": "inactive"}
{"compound": "CCOc1ccc(N(CC(=O)NC2CCCCCC2)S(=O)(=O)c2c(C)[nH]c(=O)[nH]c2=O)cc1", "Potency": "7.94 µM (active)"}
{"compound": "O=S(=O)(c1ccc(F)cc1F)N1CCN(c2nc(-c3cccs3)nc3ccccc23)CC1", "Potency": "1.27 µM (active)"}
{"compound": "Cc1nc2nc(-c3ccccc3)cn2nc1C", "Potency": "inactive"}
{"compound": "Cc1ccc(S(=O)(=O)N2CCN(c3nc(-c4cccs4)nc4ncccc34)CC2)cc1", "Potency": "2.25 µM (active)"}
{"compound": "CC(=O)c1ccccc1S(=O)(=O)N1CCN(c2nc(-c3cccs3)nc3ccccc23)CC1", "Potency": "3.26 µM (active)"}
{"compound": "CCOC(=O)c1ccc(Nc2cc(C)nc(-c3ccccc3)n2)cc1", "Potency": "10.3 µM (active)"}
{"compound": "O=S(=O)(c1ccc(F)cc1)N1CCN(c2nc(-c3ccc(F)cc3)nc3cc(Cl)ccc23)CC1", "Potency": "inactive"}
{"compound": "CCOc1ccc(N(CC(=O)Nc2ccc(C)cc2)S(=O)(=O)c2c(C)[nH]c(=O)[nH]c2=O)cc1", "Potency": "11.2 µM (active)"}
{"compound": "CCN(CC)c1ccc(Br)cn1", "Potency": "9.18 µM (active)"}
{"compound": "COc1ccc(NC(=O)Nc2cccc(C)n2)c(OC)c1", "Potency": "inactive"}
{"compound": "N=c1c(S(=O)(=O)c2ccccc2)cc2c(=O)n3ccccc3nc2n1CCCN1CCOCC1", "Potency": "inactive"}
